D1 PAM: Potentiators of Human D1 Dopamine Receptor: qHTS; 0.036% of 360,000 active; potentiation, % at 10 µM; HEK293 TREx D1 cells, calcium flux, dopamine EC20 potentiation; AID 504651, 2011; D(1A) dopamine receptor (Homo sapiens), P21728; in the data active means potentiation above about 30%
D3 antag: qHTS of D3 Dopamine Receptor Antagonist: qHTS; D(3) dopamine receptor (Homo sapiens), P35462; D3R cells, DiscoveRx beta-arrestin luminescence, antagonist mode; stronger effect = lower value; max response, negative = inhibition, %; 2.5% of 360,000 active; in the data active means max response below about -50%; inconclusive means no clear call, values can overlap the other calls
Target sequence (P35462 whole entry, looked up): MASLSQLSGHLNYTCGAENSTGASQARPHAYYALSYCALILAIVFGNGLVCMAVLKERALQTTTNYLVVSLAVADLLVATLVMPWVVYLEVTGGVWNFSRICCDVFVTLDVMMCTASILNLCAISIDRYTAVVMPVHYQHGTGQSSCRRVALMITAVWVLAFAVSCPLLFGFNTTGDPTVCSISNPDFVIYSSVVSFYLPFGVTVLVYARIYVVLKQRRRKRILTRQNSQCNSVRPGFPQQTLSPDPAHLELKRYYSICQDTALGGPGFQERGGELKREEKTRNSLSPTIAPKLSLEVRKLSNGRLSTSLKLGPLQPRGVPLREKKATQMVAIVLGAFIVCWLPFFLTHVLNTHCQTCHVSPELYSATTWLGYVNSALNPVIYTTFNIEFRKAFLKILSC
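Cells expressing the human receptor were seeded at 1500 cells/well, incubated overnight at 37 degrees C in 5% CO2, then exposed to library compounds with dopamine controls for 90 minutes at 37 degrees C before luminescent detection.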
D1 ag: Allosteric Agonists of the Human D1 Dopamine Receptor: qHTS. activation, % at 2 µM. HEK293 T-REx D1 cells, calcium flux, agonist mode. D(1A) dopamine receptor (Homo sapiens), P21728. AID 504660, 2011. 1% of 360,000 active; in the data active means activation above about 30%
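Inducible HEK293 T-REx D1 cells, force-coupled to calcium signalling, were plated at 4000 cells/well with tetracycline and held overnight at 30 C. After no-wash calcium dye loading, compound-evoked calcium rise over 180 s flagged agonists.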
DRD3 agonist: qHTS of D3 Dopamine Receptor Agonist: qHTS; AID 652048, 2013; D3R DiscoveRx beta-arrestin cells, luminescence, 90 min; max activation, %; D(3) dopamine receptor (Homo sapiens), P35462; 0.58% of 410,000 active; in the data active means max activation above about 30%
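Cells at 1500/well, incubated overnight, then treated with pinned compounds (dopamine as control) for 90 min at 37 degrees C. DiscoveRx reagent added for 30 - 60 minutes at room temperature; luminescence read.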
D1 antagonist: Antagonist of Human D 1 Dopamine Receptor: qHTS | HEK293 TREx D1 cells, calcium flux, dopamine EC80; stronger effect = lower value | activity change, negative = inhibition, % at 10 µM | D(1A) dopamine receptor (Homo sapiens), P21728 | 3.2% of 360,000 active; in the data active means activity change below about -30%
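Antagonism measured as reduced calcium response to an EC80 dopamine addition following 180 s compound pre-read; cells were inducible HEK293 Trex D1 plated overnight at 30 C, read kinetically at 1 cycle/sec.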
Numbers stand for hits; - = inactive; ? = inconclusive; . = no result given. Compounds with a hit are over-represented: about 6.1% of the library has one in this group of screens.

SMILES | D1 PAM | D3 antag | D1 ag | DRD3 agonist | D1 antagonist
O=C(CSc1ncc(-c2ccc(F)cc2)[nH]1)N1CCCCC1 | - | -59 | - | - | -
CCOc1ccc(CCNC(=O)CCSCc2ccc(Cl)cc2)cc1OCC | - | . | - | - | -
COc1ccc2nc(-c3ccccc3)nc(SCC(=O)NCC3CCCO3)c2c1 (stereo unspecified) | - | - | - | 32.5 | -
Cc1ccc(Cl)cc1Nc1nn2c(=O)c3ccc(C(=O)NCc4ccc(F)cc4)cc3nc2s1 | - | . | - | - | -33
CN1CCN(CCC(=O)Nc2ccccc2)CC1 | - | - | - | - | -36
COc1ccc(CCNC(=O)c2c(C)cc(=O)oc2C)cc1OC | - | - | - | - | -
Cc1cc2oc(=O)cc(Cn3ncc(Cl)c(Cl)c3=O)c2cc1Cl | - | -77 | - | - | -
CC(C)(C)c1ccc(Nc2nc(C#N)nc(NC3CCCC3)n2)cc1 | - | . | - | . | -
COc1ccccc1NC(=S)NNC(=O)c1ccc(O)cc1 | - | -83 | - | - | -
c1ccc(Cc2nnc3sc(-c4cccnc4)nn23)cc1 | - | - | - | - | -
COc1ccc(NC(=O)CN2CCc3ccccc3C2)c(OC)c1 | - | - | - | - | -
CCOC(=O)c1nnc(-c2cccs2)nc1Oc1ccccc1C(=O)OC | - | - | - | - | -
COC(=O)c1ccc(NC(=O)Nc2ccc([N+](=O)[O-])cc2)cc1 | - | - | 35.6 | - | -43.2
NS(=O)(=O)c1ccc(NC(=S)N2CCN(c3cccc(Cl)c3)CC2)cc1 | - | ? | - | - | -
COc1cc(NC(=O)CC2C(=O)N(c3ccc(Cl)cc3)C(=O)N2Cc2cccs2)cc(OC)c1 (stereo unspecified) | - | . | - | - | -
CCOc1ccc(NC(=O)CC2C(=O)N(c3cccc(C)c3)C(=O)N2Cc2cccs2)cc1 (stereo unspecified) | - | . | - | - | -
COc1cccc(CN(C)C(=O)c2ccc(Oc3ccccc3)cc2)c1OC | - | - | 32.3 | - | -
Cc1ccc(-c2cc3ncc(C(=O)c4cc([N+](=O)[O-])ccc4O)cn3n2)cc1 | - | . | - | - | -
COc1ccc(NC(=O)c2csnn2)cc1Cl | - | . | - | - | -
Cc1c(Cl)cccc1NC(=O)N1CCC(CN2CCOCC2)CC1 | - | . | - | - | -71
Cc1ccc(S(=O)(=O)N(C)Cc2nc(-c3ccccc3)oc2C)cc1 | - | . | - | - | -
CC(C)(C)OC(=O)CC(=O)NNC(=O)c1nc2ccccc2[nH]1 | - | . | - | . | -
CC1CCN(C(=O)c2ncn(C)c2C(=O)N2CCC(C)CC2)CC1 | . | -51 | . | - | .
Cc1cccc(-n2c(=O)c3c(c4cc(C)ccc4n3C)n(CC(=O)N3CCCC3)c2=O)c1 | - | . | - | - | -
COC(=O)Nc1nnc(/C=C/c2ccccc2)s1 | - | - | - | - | -
SMILES | D1 PAM | D3 antag | D1 ag | DRD3 agonist | D1 antagonist
CCCCOC(=O)C1C2C=C[C@]3(CN(CCCOC)C(=O)[C@H]13)O2 (stereo partly specified) | - | -51.4 | - | - | -
Cc1ccc2ccc(C(Nc3ccccn3)c3ccccc3)c(O)c2n1 (stereo unspecified) | - | -59 | - | - | -
Cc1cc(C)n(-c2nc3ccccc3nc2N2CCN(c3cccc(C(F)(F)F)c3)CC2)n1 | - | . | - | - | -
CCSc1nnc(NC(=O)Cc2ccc(OC)c(OC)c2)s1 | - | - | - | - | -33.1
O=C(Nc1ccc(Cl)cc1)Nc1ccccc1CC[N+](=O)[O-] | - | - | 35 | - | -39
CN(c1ccc(OCC(=O)OCC(=O)Nc2ccc(F)cc2)cc1)S(=O)(=O)c1ccc(Cl)cc1 | - | - | - | - | -56
CN(CCOC(=O)c1ccc2c(c1)OCCO2)Cc1ccccc1 | - | -79 | - | - | -
O=C(NC1CC(=O)N(c2ccc(F)cc2)C1)c1ccco1 (stereo unspecified) | - | . | - | - | .
O=C(/C=C/c1ccc([N+](=O)[O-])cc1)NCCSc1ccccc1 | - | - | - | - | -30
Cc1ccccc1Cn1cnc2c(cnn2C(C)(C)C)c1=O | - | - | - | - | -
COc1ccccc1C(CC(=O)c1ccccc1)CC(=O)c1ccccc1 | - | - | 30 | - | -
COC(=O)c1cc(COc2ccc3ccc(=O)oc3c2)c(C)o1 | - | -67.7 | - | - | -
CCc1ccc(S(=O)(=O)Nc2ccc3[nH]c(=O)sc3c2)cc1 | - | . | - | - | -
CC(C)C[C@H](CO)N(Cc1ccccc1)S(=O)(=O)N(Cc1ccccc1)[C@@H](CO)CC(C)C | . | - | . | 59 | .
O=[N+]([O-])c1cc(Cc2ccccc2)cc(C=Nc2ccc(N3CCOCC3)cc2)c1O | - | -66.6 | - | - | -
Cc1ccc(C)c(Cn2cnc3c(cnn3C(C)(C)C)c2=O)c1 | - | - | 40.8 | - | -
Cn1nc(C(=O)NCc2cccs2)c2ccccc2c1=O | - | - | - | - | -41
COc1cc(C(=O)NC2(C(F)(F)F)C(=O)NC(C)=C2C#N)cc(OC)c1OC (stereo unspecified) | - | . | - | - | -
COc1ccc(CN2CCc3ccccc3C2)c(OC)c1OC | - | -75 | - | - | -
CC(OC(=O)c1ccccc1Br)C(=O)Nc1nc(-c2cccc([N+](=O)[O-])c2)cs1 (stereo unspecified) | - | - | - | - | -
CCOc1ccccc1NC(=O)CSC1=Nc2ccccc2C2=NC(CC(=O)NCc3ccc4c(c3)OCO4)C(=O)N12 (stereo unspecified) | - | . | - | - | -
CC(=O)Nc1ccc(C)c([N+](=O)[O-])c1 | - | - | - | - | -
CCCCNC(=S)N1CCN(C(c2ccccc2)c2ccccc2)CC1 | - | - | - | - | -
CCOc1ccc(-c2cc(C(F)(F)F)c(C#N)c(SCC(=O)Nc3ccccc3)n2)cc1 | - | . | 32 | - | -52
COc1ccc2c(c1)C1(Nc3ccccc3-c3nc4ccccc4n31)C(=O)N2 (stereo unspecified) | - | -58.8 | - | - | -
SMILES | D1 PAM | D3 antag | D1 ag | DRD3 agonist | D1 antagonist
CCCOc1ccc(C(=O)CCC(=O)OCC(=O)Nc2ccc(OCC)cc2)cc1 | - | . | - | . | -
CCC(c1nnnn1C1CCCC1)N1CCN(Cc2ccccc2)CC1 (stereo unspecified) | - | -65.2 | - | - | -
CC(=O)c1nc2ccccc2n1S(=O)(=O)c1ccc(Cl)cc1 | - | - | - | - | -36
COc1ccc(C(=O)N2CCCC(N3CCN(c4ccccc4OC)CC3)C2)c(OC)n1 (stereo unspecified) | - | - | - | - | -
Cc1cc(C)c(S(=O)(=O)Nc2ccc(C(N)=O)cc2)c(C)c1 | - | - | - | - | -43
Nc1ccc(C(=O)Nc2ccc(OC(F)(F)C(F)F)c(NC(=O)c3ccc(N)cc3)c2)cc1 | - | - | - | - | -32
O=C(Nc1c2c(nn1-c1cccc(Cl)c1)CS(=O)C2)c1ccc2c(c1)OCO2 (stereo unspecified) | - | - | - | - | -36
Cc1cccc(N2CCN(C(=O)CN3C(=O)COc4ccc(S(=O)(=O)N5CCCCCC5)cc43)CC2)c1C | - | . | - | - | -
O=C(O)c1ccc2c(c1)C(=O)N([C@H](Cc1ccc(Cl)cc1)C(=O)O)C2=O | - | . | - | . | -

Screening data (PubChem BioAssay)
